Only some compounds are listed: those with a hit (about 7.5% of all), similar ones and a draw of the others.
SMN2 splice enh = enhancers of SMN2 splice variant expression. HEK293 SMN2-luciferase splicing reporter, luminescence, 30-36 h. Potency, µM (top dose mostly 46.1 µM), inactives show at the highest dose activity change, positive = activation, actives largely listed as activators. hit rate 2.8% among 210,000; note: % of control where 0% means no effect; nearly all actives have a fitted effect of over 55% in size
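HEK293 cells carry an SMN2 […]–luciferase reporter in which exon 7 inclusion puts luciferase in frame. Cells were plated 10-12 h before compound addition, then incubated 30-36 h at 37C. ONE-Glo luminescence was read; sodium butyrate at 4.5 mM final served as control.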
KinaseGlo FLuc = Kinase-Glo luciferase inhibition (counter-screen); Kinase-Glo luciferase, ATP luminescence, 8 min; Potency, µM (doses to about 38.3 µM), inactives show top-dose activity change, negative = inhibition, usual class: inhibitors; hit rate 0.28% among 200,000; AID 1379; note: % is set by controls: 0 for no effect and ±100 for the full control effect; nearly all actives have a fitted effect of over 60% in size
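Compound is pinned into ATP-containing buffer (10 uM ATP, imidazole pH 7.2, 7 mM MgCl2). Kinase-Glo luciferase reagent is then added. Light output is recorded following an 8-min room-temperature incubation.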
NPC1 prom act = NPC1 promoter activation; hit rate 2.4% among 320,000; AID 485313; Potency, µM (titrated, usually from 9.22 µM), without a hit: top-dose activation, usual class: activators; Huh7 NPC1 promoter luciferase reporter, 24 h; note: % of control where 0% means no effect; nearly all actives have a fitted effect of over 60% in size
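Luminescence read-out of NPC1 promoter-driven luciferase in stably transfected Huh7 cells; compounds delivered in DMSO and left 24 h at 37C, 5% CO2, qHTS titration format.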
ELG1 genotox = inducers of genotoxicity in HEK293T ELG1-luciferase cells; HEK293T ELG1-luciferase reporter, luminescence, 16 h; Potency, µM (titrated, usually from 46 µM), for the others: at the highest dose activity change, positive = activation, actives largely listed as activators; hit rate 1.3% among 330,000; AID 504466; note: % of control where 0% means no effect; nearly all actives have a fitted effect of over 60% in size
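Cells (2,000/well) expressing the ELG1-luciferase fusion are dosed by pin tool and kept 16 hr at 37 °C, 5% CO2. Signal comes from ONE-Glo luciferase reagent after 30 min at room temperature.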
FLuc counter = inhibits or activates purified firefly luciferase, miR-21 counter-screen | hit rate 6.9% among 360,000 | Potency, µM (titrated, usually from 57.5 µM), for inactives: at the top dose activity change, negative = inhibition, actives largely listed as inhibitors | purified FLuc, Km substrates, luminescence inhibition;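 note: plate controls were vehicle for no effect and reference inhibitor for full effect; nearly all actives have a fitted effect of over 55% in size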
Target sequence (P08659 whole entry, looked up): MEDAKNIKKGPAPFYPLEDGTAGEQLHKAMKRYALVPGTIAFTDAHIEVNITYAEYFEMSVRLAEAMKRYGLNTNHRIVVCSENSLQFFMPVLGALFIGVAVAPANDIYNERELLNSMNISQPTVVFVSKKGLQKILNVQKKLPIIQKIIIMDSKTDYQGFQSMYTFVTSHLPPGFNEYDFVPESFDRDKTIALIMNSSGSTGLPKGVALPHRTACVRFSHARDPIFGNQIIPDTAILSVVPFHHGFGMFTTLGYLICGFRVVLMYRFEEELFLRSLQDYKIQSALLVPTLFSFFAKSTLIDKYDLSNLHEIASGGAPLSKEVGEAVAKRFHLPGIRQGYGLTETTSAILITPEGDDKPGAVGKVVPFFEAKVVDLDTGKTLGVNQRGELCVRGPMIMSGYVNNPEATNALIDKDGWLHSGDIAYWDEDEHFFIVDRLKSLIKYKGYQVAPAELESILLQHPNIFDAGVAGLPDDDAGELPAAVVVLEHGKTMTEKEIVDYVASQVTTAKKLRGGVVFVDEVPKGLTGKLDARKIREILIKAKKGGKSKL
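Purified P. pyralis luciferase, 10 nM final, with Km-level 10 uM D-luciferin and 10 uM ATP in 50 mM Tris acetate pH 7.5, 10 mM Mg acetate, 0.01% Tween-20, 0.05% BSA; 6-point qHTS titration about 60 µM downward; luminescence read.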
Rab9 promoter act = activates the Rab9 promoter | Huh7 Rab9 promoter-luciferase reporter, luminescence, 24 h | Potency, µM (titrated, usually from 9.22 µM), without a hit: top-dose activation, negative = inhibition, usual class: activators | hit rate 2.8% among 320,000; note: % of control where 0% means no effect; nearly all actives have a fitted effect of over 60% in size
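Luminescence from Amplite-detected luciferase (10 minutes, ambient) reports Rab9 promoter activation. Before that, stable Rab9-luciferase Huh7 cells (1500/well, reduced-serum OP-MEM I plus 10% FBS) were exposed to compound for 24 hours at 37C.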
* marks the source's active call; other numbers are inactive results; ? = inconclusive; · = no result shown; [ ] = dose if it differs, or a comment. Calls come from the whole dose curve; as a rule, active = well fitted curve in the direction sought with a large enough effect; inconclusive = small, poorly fitted or top-dose-only effect, or another doubt; inactive = no such curve, though single readings can be large; an effect the other way counts as inactive or inconclusive. Potency is the fitted concentration of half-maximal effect.

SMILES	SMN2 splice enh	KinaseGlo FLuc	NPC1 prom act	ELG1 genotox	FLuc counter	Rab9 promoter act
Cc1nc2ccc(NC(=O)COc3ccccc3F)cc2s1	?	-4%	26%	?	?	?
O=[N+]([O-])c1cc(-c2nc(-c3ccccn3)no2)ccc1NCc1ccccc1	·	·	·	·	-18%	·
COc1ccc(OCCOCCOc2ccc(C)cc2[N+](=O)[O-])cc1	2%	1%	0%	0%	?	-6%
COc1ccccc1CNC(=O)C(=O)NCC(c1ccco1)S(=O)(=O)c1cccs1 (stereo not drawn)	·	·	·	·	-2%	·
CCCc1nnc(NC(=O)Nc2ccccc2Cl)s1	16µM*	·	·	·	?	·
COc1cccc(CNC(=O)CSc2cc(C)[nH]c(=O)n2)c1	·	·	·	·	2%	·
CCCCCN(C(=O)NC(=O)Nc1nncs1)S(C)(=O)=O	7%	-4%	-1%	-6%	-1%	-6%
Cc1cc(-c2n[nH]c(=S)o2)c(C)n1-c1ccccc1	7.1µM*	-2%	?	?	3µM*	2.5µM*
CCOc1ccc(C(=O)OCc2cc(=O)n3nc(C(C)C)sc3n2)cc1	·	·	·	·	2%	·
CN(C)Cc1ccc(-c2cc3onc(-c4ccccc4)c3c(=O)n2C)cc1	-16%[9.22 µM]	-1%[7.66 µM]	·	·	·	·
CC1(C)Cc2c(sc(NC(=O)c3ccco3)c2C(=O)O)CO1	?	-9%	?	?	6.7µM*	?
CC(=O)Nc1cccc(-c2cc(C)c3cc4c(cc3n2)OCO4)c1	·	·	?	?	8.5µM*	30%
CC(=O)Nc1ccc2nc(NC(=O)CCc3ccccc3)sc2c1	-1%	0%	-2%	-2%	-16%	?
Cc1cc(O)c(C)c2c1CC[C@H]1[C@H](C)C(=O)O[C@H]21	0%	0%	·	·	·	·
COc1ccc(C2=Nc3ccccc3N(CC(=O)Nc3cccc(C(C)=O)c3)C(=O)C2)cc1	·	·	·	·	-19%	·
COC(=O)CC1C(=O)NCCN1C(=O)CSc1nnc(Nc2ccc(C)cc2)s1 (stereo not drawn)	5%	-4%	0%	7%	17µM*	2%
CC(Cc1cccs1)NC(=O)Nc1ccc(Cl)cc1 (stereo not drawn)	14%	-5%	?	5.6µM*	12µM*	?
CSCCC(NS(=O)(=O)c1ccc2c(c1)oc(=O)n2C)C(=O)N1CCN(c2cc(Cl)ccc2C)CC1 (stereo not drawn)	·	·	·	·	5%	·
CC(C)CC1(C(=O)NCC2CC2)C=CCN1C(=O)c1ccccc1 (stereo not drawn)	13µM*	-18%	·	·	·	·
CN1CCS/C1=C\C=C1/SC(=S)N(CC(=O)O)C1=O	0%	-1%	-2%	-3%	13µM*	1%
COc1ccc(-c2nnc(N)s2)cc1	11%	-2%	22%	?	17µM*	23%
O=C(c1cc(-c2ccc(Cl)c(Cl)c2)on1)N1CCCC1	11µM*	-1%	3.5µM*	?	-17%	2.2µM*
CCOC(=O)/C=C/COc1ccccc1[N+](=O)[O-]	24%	5%	15%	22%	15µM*	?
CC(=O)Oc1ccc2occ(C(=O)c3cccs3)c2c1	-1%	0%	?	?	13µM*	?
COc1ccc(-c2nc3sc(CCNC(=O)c4ccc(C(C)(C)C)cc4)c(C)n3n2)cc1	·	·	·	·	4.8µM*	·
Cc1ccc(N/C=C(/C#N)c2ccsc2)cc1C	13µM*	10%	·	·	2.4µM*	·
C[C@H](N)CCCC(C)(C)O	9%[20.6 µM]	3%[17.1 µM]	·	·	·	·
Cn1c(SCc2ccc(C#N)cc2Cl)nc2ccccc21	14µM*	-12%	2.2µM*	21µM*	6µM*	3.5µM*
CN(C)c1ccc(N=C/C=C2\N(C)c3ccccc3C2(C)C)cc1	-19%	-12%	22%	5%	15µM*	15%
COCCOc1ccc(C(F)(F)F)cc1Nc1nc2ccccc2o1	10%	-2%	-2%	?	15µM*	-1%

Assay outcomes (PubChem)
